Screening results: PubChem, SRMLSC
Compounds with a hit are over-represented: about 0.65% of the library has one in this group of screens.
MRP-1 activ: H69AR viability gain despite doxorubicin, primary screen, MRP-1 activator project, H69AR cells, CellTiter-Glo; viability rescue; viability increase, % at 10 µM; 0.61% of 140,000 active; AID 799, 2007;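 active = viability gain under doxorubicin at or above a set limit, the compound median plus 3 SD, cut at about 4.7% in these data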;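 also: MRP-1 overexpressing cells given doxorubicin 25 µM after compound pretreatment; 18-22 h compound pretreatment then 72 h with doxorubicin before readout; 0% = doxorubicin-only wells and 100% = vehicle-treated cells without doxorubicin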
MRP resist rev: reversal of MRP1-mediated doxorubicin resistance, primary screen, H69AR cells, doxorubicin co-treatment; differential viability (reversal), % at 10 µM; H69AR cells + 2 uM doxorubicin, CellTiter-Glo, 72 h; 0.04% of 85,000 active;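 active = viability drop by adding the cancer drug above about 55%, with treated viability meeting a 40% cutoff, limit read from the data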;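 also: viability without doxorubicin minus viability with 2 µM doxorubicin for each compound; larger differential means the compound sensitizes cells more to doxorubicin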
An asterisk follows results filed as active; x = not tested or not shown.

SMILES	MRP-1 activ	MRP resist rev
CCc1ccccc1N(C1=NCCCS1)S(=O)(=O)c1ccc(C(C)(C)C)cc1	0	x
Cc1cc(=O)oc2cc(OCC(=O)Nc3nnc(C(C)C)s3)ccc12	1	27
CN(C)c1ccc(/C=N/c2cc(-c3ccccc3)nn2-c2ccccc2)cc1	1	x
Cc1cccc(NC2SC(=O)N(c3ccccc3)C2=O)c1 (stereo not given)	0	0
COc1ccccc1-c1nc(C#N)c(N2CCc3ccccc3C2)o1	5.3*	12
O=C(c1ccccn1)c1cc2ccccc2n1S(=O)(=O)c1ccccc1	-3	x
CC(OC(=O)c1cc(S(=O)(=O)N(C)c2ccccc2)ccc1Cl)C(=O)Nc1ccc2c(c1)OCCO2 (stereo not given)	0	x
c1ccc(OCCSc2nc3ccccc3[nH]2)cc1	5.3*	27
COc1ccc(C(=O)c2sc3nc(-c4ccccc4)ccc3c2N)cc1	-1	x
Cc1noc(/C=C/N(C)C)c1S(=O)(=O)N1CCCC(C(=O)NC(C)c2ccccc2)C1 (stereo not given)	0	6
CN1C(=O)N2CN(C3CCCCC3)CN3C(=O)N(C)C1C23 (stereo not given)	0	-23
CCCNC(=O)c1ccc(-c2nc3ccccc3s2)s1	-2	-17
Cn1c(=O)c2c(nc(CN3CCN(c4ccccc4)CC3)n2Cc2c(F)cccc2Cl)n(C)c1=O	-5	60*
O=C1NC(=O)C2(COC3(CCCC3)OC2)S1	4.8*	-1
CC(C)Cc1nnc(NS(=O)(=O)c2ccc(Cl)cc2)s1	0	4
COc1ccccc1N1CCN(C(=O)CSc2nnc3c4ccccc4nc(Cc4ccccc4)n23)CC1	-1	x
CC(c1nc2ccccc2c(=O)[nH]1)N1CCN(C)CC1 (stereo not given)	-1	-3
Cc1cc(N2CCC(C(=O)NC3CC3)CC2)nc(-c2ccccc2)n1	-1	-11
COc1ccc(S(=O)(=O)Nc2ccccc2OC)cc1NC(=O)c1cc2ccccc2oc1=O	-4	x
CC(Sc1nncn1C)C(=O)Nc1ccc(Cl)cn1 (stereo not given)	4.9*	x
COC(=O)c1ccsc1NC(=O)CN1C(=O)CCC1=O	x	3
CC(=O)Nc1cccc(Oc2ncnc3scc(-c4ccc(C(C)C)cc4)c23)c1	-1	x
CCC(CC)NC(=O)CO/N=C/c1ccccc1OC(F)F	-1	x
O=C(c1ccc(COc2ccc(Cl)cc2)o1)N1N=C(C(F)F)CC1(O)C(F)F (stereo not given)	5.6*	x
Cc1ccccc1N1C(=O)C(Oc2ccc(Cl)cc2)C1CNC(C)(C)C (stereo not given)	-4	x
SMILES	MRP-1 activ	MRP resist rev
COc1cc(NC(=O)COc2ccc(Cl)cc2)ccc1-c1cc2ccccc2oc1=O	0	x
Cc1ccc(NC(=O)CC2SC(=O)NC2=O)cc1 (stereo not given)	2	x
COc1ccc(-c2csc(NC(=O)c3cc(-c4cccs4)nc4ccccc34)n2)c(OC)c1	4.8*	x
COC(=O)CC(N)c1ccc(OC)c2ccccc12 (stereo not given)	-1	3
Cc1ccc(NC(=O)c2cncc(Br)c2)cc1S(=O)(=O)N(C)C	-2	x
COc1cc(/C=C2\SC(=S)N(CC(=O)Nc3cccnc3)C2=O)cc(OC)c1OC	0	x
COc1ccc(Cc2nnc(N/N=C/c3ccc(O)cc3O)[nH]c2=O)cc1OC	6.0*	x
S=C(N/N=C/c1ccc(Cl)cc1)N1CCOCC1	5.7*	x
O=c1cc(-c2ccccc2Cl)oc2c([N+](=O)[O-])c(O)cc(O)c12	6.5*	x
Cc1ccccc1Cn1nc(C)c(NC(=O)c2noc3c2CCc2ccccc2-3)c1C	5.2*	23
CCOc1ccc2nc(SCC#N)c(C#N)cc2c1	5.0*	-9
CCOC(=O)N1CCN(C(=O)CCCn2nc(C)c3sc4ccccc4c3c2=O)CC1	-3	-5
Cc1ccc(C=Nc2ccccc2C(N)=O)o1	-1	x
N#Cc1nc(COc2ccc(F)cc2)oc1N1CCN(Cc2ccccc2)CC1	2	0
Nc1nnc(CSCc2ccc(Cl)cc2Cl)s1	2	x
CCCCC(=O)NCCNC(=O)c1cc(OCC(F)(F)F)ccc1OCC(F)(F)F	-2	1
Cc1noc(/C=C/N(C)C)c1S(=O)(=O)N1CCCC(C(=O)Nc2ccc3c(c2)OCO3)C1 (stereo not given)	3	10
CN(C)S(=O)(=O)c1ccc(C(=O)Nc2nnc(SCc3cccc(F)c3)s2)cc1	0	x
Cc1ccccc1Cn1nc(C)c(NC(=O)c2noc3c2CC(C(C)(C)C)CC3)c1C (stereo not given)	3	-7
Cc1ccc(-n2nnnc2SCC(=O)N2CC(=O)Nc3ccccc32)cc1	-2	x
CCc1ccc(-c2csc(NC(=O)Oc3ccccc3)n2)cc1	13*	x
O=C(NCc1cccnc1)c1cn(CCc2ccccc2)nn1	-2	-4
O=C(Nc1nnc(COc2ccc(Cl)cc2)s1)C1CCCO1 (stereo not given)	8.9*	-1
O=C1CSC(=S)N1/N=C/C=C/c1ccccc1	1	x
Cc1ccc(CNC(=O)C2CCCN(S(=O)(=O)c3c(C)noc3C)C2)cc1 (stereo not given)	-4	13
SMILES	MRP-1 activ	MRP resist rev
CC(C)CCNC(=O)Cn1c2c(c(-c3ccccc3Cl)cc1=O)CCC2	-1	8
COc1ccc(Cl)cc1NC(=O)CSc1nnc(COc2ccccc2)n1N	7.8*	20
CCCN1C(=O)/C(=N\OCC(=O)Nc2ccc(C(C)C)cc2)c2ccccc21	6.5*	x
Cc1ccc(/C=C2\SC(=S)N(c3c(C)n(C)n(-c4ccccc4)c3=O)C2=O)cc1	7.6*	x
CC(Sc1nc2ccccc2s1)C(=O)Nc1nnc(C(C)C)s1 (stereo not given)	-1	-2
COc1ccc2c3c(cccc13)NN=C2C	x	-4
COc1cccc(N=C2SC(C(=O)Nc3ccc(F)cc3)CC(=O)N2C)c1 (stereo not given)	-3	-20
Cc1ccc(O)c(C(=O)c2cnc3c(c2)c(C)nn3-c2ccccc2)c1	-2	x
O=C(COc1ccccc1)N1CCN(S(=O)(=O)c2ccc(Cl)cc2)CC1	-1	4
Cc1cccc(NS(=O)(=O)c2cc(C(=O)OC(C)C(=O)NCc3ccc4c(c3)OCO4)ccc2C)c1 (stereo not given)	4.8*	x
COc1ccc(NC(=O)CSc2ccccc2)cc1S(=O)(=O)N1CCCCC1	1	x
Cc1ccc(N/N=C(\C#N)C(N)=S)c(C)c1	8.2*	x
CC(/C=N/NC(=O)c1c(Br)cnn1C)=C\c1ccccc1	1	x
Clc1cccc(Cl)c1COc1ccccn1	-1	11
O=C(O)/C=C\C(=O)NC1CCCCC1	29*	x
N#Cc1nc(COc2ccc(F)cc2)oc1N1CCC(Cc2ccccc2)CC1	5.3*	8
CN=C1S/C(=C\c2cc(C)n(-c3ccccc3F)c2C)C(=O)N1C	5.9*	x
COc1ccc(-c2nnc(SC(C)C(=O)Nc3cccc(Cl)c3)o2)cc1 (stereo not given)	5.8*	-2
Cc1ccsc1/C=N/NC(=O)Cn1cnc2ccccc21	-2	x
O=C(c1ccc(CS(=O)(=O)c2ccc(Br)cc2)o1)N1CCN(C2CCCCC2)CC1	-2	74*
COc1ccc(Cl)cc1-c1nc(-c2ccc(NC(=O)c3cccs3)cc2)no1	-5	x
CCc1ccccc1Nc1nc(N)nc(CSCC(=O)Nc2ccc(C)c(C)c2)n1	-4	x
COc1cc(CNC(=O)c2cccc(COc3ccc(Cl)cc3)c2)cc(OC)c1	4.8*	x
O=[N+]([O-])c1ccc(O)c(/C=N/n2cnc3ccccc32)c1	5.2*	x
COc1ccc2c(Cl)c(C(=O)NN)sc2c1	-2	x
Cc1ccc(Cl)c(OC(=O)c2nn(C(C)C)c(=O)c3ccccc23)c1	0	x
